The results in this text go back to PubChem BioAssay (Tox21).

The nature of experiment [1]: Nuclear factor erythroid 2-related factor 2/antioxidant responsive element (Nrf2/ARE) small molecule agonists: qHTS cell viability counter screen in human keratinocytes (AID 1919968; active = well fitted curve in the direction sought with a large enough effect in the repeat runs; an effect the other way counts as inactive or inconclusive; also: nearly all actives have a fitted effect of over 55% in size). An outline of the steps: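 Parallel cytotoxicity read: KeratinoSens HaCaT cells, compound treatment 23 h, viability by CellTiter-Fluor fluorescence 1 h post-reagent.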
(In qHTS, concentration-response curves come from the screen itself.)

A short description of experiment [2]: Nuclear factor erythroid 2-related factor 2/antioxidant responsive element (Nrf2/ARE) small molecule agonists: luciferase reporter gene qHTS assay in human keratinocytes (AID 1919969; also: nearly all actives have a fitted effect of over 35% in size; also: potency is read from the fitted curve at half-maximal effect). (In general: In a reporter assay the amount or activity of a reporter protein is the signal.)
Experiment [3] deals with Gonadotropin-releasing hormone receptor (Homo sapiens) (UniProt P30968). Kind of experiment: Human gonadotropin-releasing hormone receptor (GnRHR) small molecule agonists, calcium flux assay in GnRHR-HEK293 cells (AID 1920063). Also: nearly all actives have a fitted effect of over 35% in size. The gist of the method: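 Calcium flux, agonist mode, human GnRHR stably integrated in HEK293; dye 1 h at 37 C before compound; Ex/Em=480/540 kinetic read, 3 min; 15 concentrations, triplicate.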
(Calcium assays in cells follow changes in intracellular calcium, usually with a dye or a luminescent sensor.)

The target in experiment [4] is KiSS-1 receptor (Homo sapiens) (UniProt Q969F8). Description: Human kisspeptin (KISS1R) small molecule agonists, calcium flux assay in KISS1R-HEK293 cells (AID 1920064; active = well fitted curve in the direction sought with a large enough effect in the repeat runs; an effect the other way counts as inactive or inconclusive). An outline of the steps:
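Triplicate 15-concentration series were applied to dye-loaded human KISS1R HEK293 cells, and agonist-evoked calcium fluorescence was captured for 3 min.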

A short description of experiment [5]: G protein-coupled receptor (GPCR) small molecule agonists, calcium flux assay: HEK293 wild type cell line counter screen (AID 1920065). An outline of the steps:
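Non-specific calcium responders were flagged by adding DMSO-dissolved compounds to dye-loaded cells and reading 480/540 nm fluorescence each second for 3 min; ATP served as positive control.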

A short description of experiment [6]: p53 small molecule agonists, cell-based qHTS assay with human liver microsomes: qHTS cell viability counter screen (AID 1963579). Also: nearly all actives have a fitted effect of over 45% in size. Also: potency is read from the fitted curve at half-maximal effect. An outline of the steps: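 Tox21 library compounds, delivered from DMSO stocks, were tested on p53RE-bla cells together with 0.5 mg/mL human liver microsomes and 0.5 mg/mL NADPH (final) over 16 h at 37 C; CellTiter-Glo luminescence served as the cytotoxicity measure.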

Experiment [7] in a line: p53 small molecule agonists, cell-based qHTS assay with rat liver microsomes: qHTS cell viability counter screen (AID 1963580). Also: nearly all actives have a fitted effect of over 45% in size. An outline of the steps:
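Cytotoxicity counter screen: intracellular ATP read by CellTiter-Glo luminescence in the p53 reporter wells. HCT-116 p53RE-bla cells were treated for 16 h at 37 C alongside rat liver microsomes and NADPH, each 0.5 mg/mL final.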

The nature of experiment [8]: p53 small molecule agonists, cell-based qHTS assay: qHTS cell viability counter screen (AID 1963581). Also: nearly all actives have a fitted effect of over 45% in size. An outline of the steps:
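Multiplexed with the reporter read, a CellTiter-Glo step (30 min, room temperature) gauges ATP-based viability of HCT-116 p53RE-bla cells after 16 h compound incubation at 37 C.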

Experiment [9] addresses 5-hydroxytryptamine receptor 2A (Homo sapiens) (UniProt P28223). Kind of experiment: 5-hydroxytryptamine receptor 2A (HTR2A) small molecule antagonists, cell-based qHTS assay (AID 1963586). Also: nearly all actives have a fitted effect of over 45% in size. The gist of the method: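 CHO cells stably expressing human HTR2A were plated for 18 h at 37 C, then loaded with calcium dye for 1 h. Compounds were preincubated 5 min at room temperature before DOI (4 nM solution) was added. Kinetic fluorescence was read for 3 min.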

Experiment [10] has the same target. Kind of experiment: 5-hydroxytryptamine receptor 2A (HTR2A) small molecule agonists, cell-based qHTS assay (AID 1963587). Also: nearly all actives have a fitted effect of over 30% in size. The gist of the method:
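Kinetic calcium-flux fluorescence (2 min, 1 sec intervals) after compound addition in agonist mode. HTR2A-CHO cells were cultured 18 h, then dye-loaded 1 h at 37 C.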

Experiment [11] has as its target Muscarinic acetylcholine receptor M1 (Homo sapiens) (UniProt P11229). Description: Cholinergic receptor muscarinic 1 (CHRM1) small molecule antagonists, cell-based qHTS assay (AID 1963588). Also: nearly all actives have a fitted effect of over 40% in size. An outline of the steps:
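Compounds were tested at 15 concentrations in three independent runs. Dye-loaded CHRM1-CHO cells were exposed 5 min at room temperature before stimulation by acetylcholine added at 50nM. Intracellular calcium was read kinetically on FDSS for 3 min.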

The target is the same in experiment [12]. Kind of experiment: Cholinergic receptor muscarinic 1 (CHRM1) small molecule agonists, cell-based qHTS assay (AID 1963589). Also: nearly all actives have a fitted effect of over 35% in size. An outline of the steps:
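qHTS, 15-point titration, 3 independent runs: compounds pin-transferred onto dye-loaded CHRM1-CHO cells (human M1), calcium fluorescence followed every second to detect agonism.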

Experiment [13] in a line: cAMP Responsive Elements (CRE) small molecule agonists, cell-based qHTS assay (AID 1963590). The gist of the method:
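Quantitative HTS for CRE agonists: HEK 293T CRE-bla cells, overnight plating, 3 h compound incubation at 37 C/5% CO2, then 2 h room-temperature LiveBLAzer B/G FRET substrate loading.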

The nature of experiment [14]: cAMP Responsive Elements (CRE) small molecule antagonists, cell-based qHTS assay (AID 1963591; active = well fitted inhibition curve with a large enough effect in the signal ratio in the repeat runs, not every such curve was filed as active; the % refers to the signal ratio). The gist of the method: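 Fluorescence intensity from cleaved LiveBLAzer B/G substrate (2 h, room temperature) quantified CRE-bla activity in HEK 293T cells exposed 3 h to compound with 0.25 uM final NKH477.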
The target in experiment [15] is Beta-2 adrenergic receptor (Homo sapiens) (UniProt P07550). Description: Adrenergic beta2 receptor (ADRB2) small molecule antagonists, cell-based qHTS assay (AID 1963592). Also: series mostly up to about 92 µM; nearly all actives have a fitted effect of over 50% in size. The gist of the method:
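Assay format: CHO-ADRB2 cells, 18-20hr seeding at 37C/5% CO2, then compound plus 1nM isoproterenol agonist mix for 0.5hr RT. Homogeneous time-resolved fluorescence cAMP detection after 1hr, expressed as 665/615 nm ratio.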

For experiment [16], the target named is D(2) dopamine receptor (Homo sapiens) (UniProt P14416). Kind of experiment: Dopamine D2 receptor (DRD2) small molecule agonists, cell-based qHTS assay (AID 1963594). Also: nearly all actives have a fitted effect of over 35% in size. The gist of the method:
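cAMP accumulation in DRD2-HEK293 cells measured by HTRF after 1 h detection; compounds added 10 min before NKH477 (200nM […]) forskolin-analogue stimulation, 30 min at room temperature, with Ro20-1724 present at 0.1 mM final.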

In experiment [17] the target is Beta-2 adrenergic receptor (Homo sapiens) (UniProt P07550). Description: Adrenergic beta2 receptor (ADRB2) small molecule agonists, cell-based qHTS assay (AID 1963593).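 Also: CHO cells stably overexpressing human ADRB2.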 The gist of the method: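 CHO cells stably over-expressing ADRB2 were plated overnight at 37C, then dosed with compounds plus a stimulation mix containing 100uM IBMX and 25uM Ro-20-1724 for 0.5hr at room temperature. cAMP was measured by HTRF competition, 1hr.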

Experiment [18] deals with D(2) dopamine receptor (Homo sapiens) (UniProt P14416). Kind of experiment: Dopamine D2 receptor (DRD2) small molecule antagonists, cell-based qHTS assay (AID 1963595; active = well fitted inhibition curve with a large enough effect in the signal ratio in the repeat runs, with a control signal flat; the % refers to the signal ratio). An outline of the steps:
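HEK293 cells stably expressing DRD2 were preincubated with 0.1 mM Ro20-1724, then with compound for 10 min at room temperature. Cells were stimulated with 200 nM NKH477 plus 12 nM quinpirole for 30 min, and cAMP was read by HTRF.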

Values without a mark were called inactive. Records with an inconclusive call do not appear. Activity calls are given as the source filed them. Unless noted, calls follow the shape of the full dose curve.

Sequence of Gonadotropin-releasing hormone receptor (Homo sapiens) (P30968 whole entry, looked up): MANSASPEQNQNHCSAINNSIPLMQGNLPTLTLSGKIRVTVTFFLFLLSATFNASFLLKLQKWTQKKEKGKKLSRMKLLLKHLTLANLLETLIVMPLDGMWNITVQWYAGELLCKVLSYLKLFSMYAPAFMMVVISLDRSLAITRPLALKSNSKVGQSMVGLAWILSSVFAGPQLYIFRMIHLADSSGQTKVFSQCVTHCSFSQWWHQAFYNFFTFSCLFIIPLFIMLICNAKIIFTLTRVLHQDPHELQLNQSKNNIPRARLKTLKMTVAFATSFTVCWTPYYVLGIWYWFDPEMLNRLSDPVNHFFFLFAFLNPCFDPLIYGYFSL
Sequence of D(2) dopamine receptor (Homo sapiens) (P14416 whole entry, looked up): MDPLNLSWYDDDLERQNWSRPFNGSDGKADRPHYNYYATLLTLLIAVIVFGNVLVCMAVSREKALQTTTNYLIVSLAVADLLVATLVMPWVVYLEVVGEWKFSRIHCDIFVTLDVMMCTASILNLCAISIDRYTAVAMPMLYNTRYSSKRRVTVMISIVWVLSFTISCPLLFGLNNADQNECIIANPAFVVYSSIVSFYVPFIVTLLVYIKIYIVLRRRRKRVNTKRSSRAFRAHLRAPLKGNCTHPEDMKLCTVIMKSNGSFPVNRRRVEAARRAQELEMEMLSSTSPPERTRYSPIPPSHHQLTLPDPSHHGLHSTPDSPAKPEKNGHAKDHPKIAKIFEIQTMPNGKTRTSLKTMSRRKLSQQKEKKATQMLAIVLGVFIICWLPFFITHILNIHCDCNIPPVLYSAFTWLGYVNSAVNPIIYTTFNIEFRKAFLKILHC
Sequence of Beta-2 adrenergic receptor (Homo sapiens) (P07550 whole entry, looked up): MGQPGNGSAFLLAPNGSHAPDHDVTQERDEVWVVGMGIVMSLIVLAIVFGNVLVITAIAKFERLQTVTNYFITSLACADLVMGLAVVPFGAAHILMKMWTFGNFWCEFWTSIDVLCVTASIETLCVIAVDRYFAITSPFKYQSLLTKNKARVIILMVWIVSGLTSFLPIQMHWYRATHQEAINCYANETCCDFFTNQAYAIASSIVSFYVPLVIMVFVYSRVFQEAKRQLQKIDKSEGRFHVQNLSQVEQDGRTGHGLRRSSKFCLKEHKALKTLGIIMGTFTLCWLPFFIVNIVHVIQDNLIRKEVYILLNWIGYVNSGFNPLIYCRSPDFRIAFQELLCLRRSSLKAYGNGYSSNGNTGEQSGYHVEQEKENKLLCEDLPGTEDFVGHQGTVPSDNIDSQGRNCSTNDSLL
Sequence of 5-hydroxytryptamine receptor 2A (Homo sapiens) (P28223 whole entry, looked up): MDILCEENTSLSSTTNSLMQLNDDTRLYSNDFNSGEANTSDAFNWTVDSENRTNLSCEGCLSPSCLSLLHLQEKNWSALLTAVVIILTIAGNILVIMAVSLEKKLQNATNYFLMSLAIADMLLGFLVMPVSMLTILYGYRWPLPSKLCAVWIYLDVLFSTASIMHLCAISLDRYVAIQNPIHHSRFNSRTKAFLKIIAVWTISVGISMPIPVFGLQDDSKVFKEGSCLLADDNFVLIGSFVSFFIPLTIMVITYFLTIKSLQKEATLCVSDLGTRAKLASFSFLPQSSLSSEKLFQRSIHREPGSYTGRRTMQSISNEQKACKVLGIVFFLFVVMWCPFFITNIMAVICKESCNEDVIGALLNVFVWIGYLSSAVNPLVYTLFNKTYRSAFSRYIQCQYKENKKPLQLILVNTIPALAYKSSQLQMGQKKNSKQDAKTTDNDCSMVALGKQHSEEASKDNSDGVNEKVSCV
Sequence of KiSS-1 receptor (Homo sapiens) (Q969F8 whole entry, looked up): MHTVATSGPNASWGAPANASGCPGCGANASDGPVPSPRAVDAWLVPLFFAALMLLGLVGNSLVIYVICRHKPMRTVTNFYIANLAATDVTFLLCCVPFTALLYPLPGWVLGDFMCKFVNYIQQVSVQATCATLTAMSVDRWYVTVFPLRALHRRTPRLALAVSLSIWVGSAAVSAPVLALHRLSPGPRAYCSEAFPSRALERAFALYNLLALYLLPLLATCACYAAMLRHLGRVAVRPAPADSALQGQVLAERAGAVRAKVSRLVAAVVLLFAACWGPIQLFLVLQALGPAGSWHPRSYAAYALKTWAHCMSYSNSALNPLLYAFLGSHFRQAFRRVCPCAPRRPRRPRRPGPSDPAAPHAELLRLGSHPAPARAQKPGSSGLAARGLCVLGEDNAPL
Sequence of Muscarinic acetylcholine receptor M1 (Homo sapiens) (P11229 whole entry, looked up): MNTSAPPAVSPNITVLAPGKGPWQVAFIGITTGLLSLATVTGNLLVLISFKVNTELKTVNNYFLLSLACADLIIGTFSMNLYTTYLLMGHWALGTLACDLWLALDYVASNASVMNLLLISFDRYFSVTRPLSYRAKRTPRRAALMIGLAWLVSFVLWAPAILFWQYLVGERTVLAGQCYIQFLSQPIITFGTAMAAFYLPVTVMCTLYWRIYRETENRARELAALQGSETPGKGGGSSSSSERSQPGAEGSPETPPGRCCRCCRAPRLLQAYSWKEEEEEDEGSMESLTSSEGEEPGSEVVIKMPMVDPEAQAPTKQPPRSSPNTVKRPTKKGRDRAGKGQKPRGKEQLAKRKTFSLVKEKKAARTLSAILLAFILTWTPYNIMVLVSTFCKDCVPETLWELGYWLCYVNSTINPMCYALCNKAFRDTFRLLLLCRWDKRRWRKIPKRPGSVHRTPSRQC

With `CCSCC`, the Potency entry in [1], in experiment [3], in [4], in [5], in [7] and in experiment [8] was “inactive” in each case. In addition, the Potency entry in experiment [9], in experiment [10], in experiment [11], in [12], in experiment [13] and in [14] was “inactive” each time. The Potency entry in experiment [15] and in experiment [16] was “inactive” in each case. Also, the Potency in experiment [2] is 72.5 µM (active); in experiment [6], 19.3 µM (active).

For `N#Cc1ccccc1O`, the Potency result in experiment [1], in [2], in [3], in experiment [4], in experiment [5] and in [6] was “inactive” each time. For the same molecule, the Potency result in [7], in experiment [8], in experiment [9], in [10], in [11] and in experiment [12] was “inactive” throughout. Also, the Potency entry in [13], in experiment [14], in [15], in experiment [17], in [16] and in [18] was “inactive” in each case.

As to `CC(C)(C)Cl`, the Potency result in experiment [1], in experiment [2], in [3], in [4], in experiment [5] and in experiment [6] was “inactive” throughout. In addition, the Potency entry in experiment [7], in experiment [8], in experiment [9], in [10], in [11] and in experiment [12] was “inactive” throughout. Also, the Potency entry in experiment [13], in experiment [14], in [15], in experiment [17] and in [18] was “inactive” in each case.

`CC(=O)c1ccc(C)cc1`: the Potency entry in experiment [1], in [2], in experiment [3], in [4], in experiment [5] and in experiment [6] was “inactive” each time. Moreover, the Potency entry in [7], in experiment [8], in [9], in experiment [10], in [11] and in experiment [12] was “inactive” in each case. The Potency result in experiment [13], in experiment [14], in [15], in experiment [16] and in experiment [18] was “inactive” in each case.

For the molecule `COc1cc(N)ccc1C`, the Potency entry in [1], in experiment [2], in experiment [3], in experiment [4], in experiment [5] and in [6] was “inactive” in each case. Besides, the Potency result in experiment [7], in [8], in [9], in experiment [10], in experiment [11] and in [12] was “inactive” each time. Moreover, the Potency result in experiment [13], in experiment [14], in [15], in [17], in experiment [16] and in [18] was “inactive” in each case.

In the case of `CC1=C(O)C(=O)CO1`, the Potency result in experiment [1], in experiment [2], in experiment [3], in [4], in experiment [5] and in experiment [6] was “inactive” throughout. The Potency result in experiment [7], in experiment [8], in [9], in experiment [10], in [11] and in experiment [12] was “inactive” in each case. For the same molecule, the Potency result in experiment [13], in experiment [14], in experiment [15], in [17], in experiment [16] and in experiment [18] was “inactive” in each case.

As for `C=C(C)C1CC=C(C)C(=O)C1` (configuration not stated), the Potency entry in experiment [1], in experiment [2], in experiment [3], in [4], in [5] and in [7] was “inactive” each time. The Potency entry in experiment [8], in experiment [9], in experiment [10], in experiment [11], in [12] and in experiment [13] was “inactive” in each case. For the same molecule, the Potency entry in [14], in experiment [15], in [17], in experiment [16] and in [18] was “inactive” in each case. Further, in experiment [6], the Potency was 32.2 µM (active).
